The target in experiment [1] is Lysosomal acid glucosylceramidase (Homo sapiens) (UniProt P04062). Briefly: Glucocerebrosidase-p2 (AID 348; in the data active = potency below about 10 µM; note: potency is the fitted concentration of half-maximal effect). Particulars: purified GBA, blue fluorogenic substrate, 40 min. The method, boiled down: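 Normal human glucocerebrosidase (0.2 nM) with blue fluorogenic substrate (80 uM final) in citrate/phosphate pH 5.9 with 10mM sodium taurocholate, 0.01% tween-20; 40 min RT, NaOH/glycine stop; fluorescence Ex 365/Em 440; AC50 from a titration from 0.6 nM upwards.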

Experiment [2] in a line: AP1 Signaling Pathway (AID 357; active = well fitted curve in either direction with a large enough effect, not every such curve was filed as active; note: % is set by controls: 0 for no effect and ±100 for the full control effect). Particulars: ME-180 AP-1-bla reporter, EGF-induced, beta-lactamase ratio, 5 h; at 7.69 µM (top of the series) unless noted. The essentials:
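AP-1-bla ME-180 cells with beta-lactamase reporter under AP-1 response element, stimulated with EC50 EGF; compounds titrated, 5 hours at 37 degrees Celsius. CCF4 read at 460/530 nm ratio; positive and negative modulators judged by AC50.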

The nature of experiment [3]: NFAT Signaling Pathway (AID 444; active = well fitted curve in either direction with a large enough effect, not every such curve was filed as active;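 note: carbachol stimulus at about its EC50 of 1 µM final; % is set by controls: 0 for no effect and ±100 for the full control effect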). Particulars: Jurkat NFAT-bla M1, carbachol, beta-lactamase ratio, 5 h; at 7.69 µM (top of the series) unless noted. The essentials: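 Jurkat cells carrying an NFAT-driven β-lactamase reporter and co-transfected muscarinic M1 receptor were treated with compound plus carbachol (1 uM final, an EC50 level) for 5 h at 37 °C. CCF4 loading followed for 1 h at RT; 460/530 nm ratio gave %activity.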

A short description of experiment [4]: Stat Signaling Pathway (AID 446; active = well fitted curve in either direction with a large enough effect, not every such curve was filed as active;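 note: ME-180 cervical cancer cells given 40 pM IL-6 alongside compound; SIE-controlled beta-lactamase reporter measured as 460/530 nm FRET emission ratio; % is set by controls: 0 for no effect and ±100 for the full control effect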). Particulars: ME-180 SIE beta-lactamase reporter, IL-6 stimulated, 5 h; at 7.69 µM (top of the series) unless noted. The essentials:
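Emission at 460 and 530 nm (excitation 405 nm) reports SIE-controlled beta-lactamase in ME-180 cells. Cells received compound with 40 pM IL-6 for 5 hrs at 37 C; data scaled between 300 pM IL-6 and 125 nM JAK-inhibitor controls.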

The target of experiment [5] is Glucocorticoid receptor (Homo sapiens) (UniProt P04150). Briefly: GR-GFP Redistribution (AID 450;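 active = compounds whose dose series gives a full or clear partial fitted curve of increased nuclear translocation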; note: potency is the fitted concentration of half-maximal effect). Particulars: U2OS GR-GFP nuclear translocation, laser cytometry, 2 h.
For experiment [6] the target is unchanged. Briefly: GR-EFC Redistribution (AID 451; calls by dose curve; note: potency is the fitted concentration of half-maximal effect). Particulars: CHO-K1 GR-EFC translocation, beta-gal luminescence, 2 h. The essentials: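 CHO-K1 cells stably expressing nuclear-localized β-gal enzyme acceptor and GR fused C-terminally to the enzyme donor fragment; ligand-driven nuclear translocation restores β-gal by complementation. Compounds titrated up to 46 uM final, 2 h at 37 °C; luminescence read.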

Experiment [7] has as its target Mitogen-activated protein kinase 10 (Mus musculus) (UniProt Q61831). Description: JNK3 AlphaScreen Assay (AID 530; active = well fitted curve in either direction with a large enough effect, not every such curve was filed as active;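 note: kinase came from lysate of stimulated human HepG2 cells; signal reports phosphorylation of biotinylated GST-cJun 1-79 at Ser73 with 10 µM ATP; % is set by controls: 0 for no effect and ±100 for the full control effect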). Particulars: JNK3 lysate, c-Jun phosphorylation; series mostly up to 57.1 µM. The essentials:
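Biotinylated GST-cJun(1-79) served as substrate for JNK3 in HepG2 lysates stimulated with IL-1beta and TNF-alpha. ATP was 10 uM final, pH 7.6. Ser73 phosphorylation was quantified by AlphaScreen (680 nm excitation).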
In general terms: Bead proximity is the source of the signal in Alpha formats.

The target in experiment [8] is 3',5'-cyclic-AMP phosphodiesterase 4B (Homo sapiens) (UniProt Q07343). Description: qHTS Assay for Inhibitors of PDE-IV (AID 607; active = well fitted activation curve with a large enough effect in the main read-out, with a control signal flat, not every such curve was filed as active; note: % of control where 0% means no effect). Particulars: HEK293 ACTOne CNG channel cells, membrane potential fluorescence; series mostly up to 22.9 µM. The method, boiled down: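 The readout is membrane depolarisation from a cAMP-sensing CNG channel, detected with a potential dye at ex 535/em 590. Cells were HEK293-derived (endogenous PDE-IV) at 1000 cells/well, titrated up to 22.9 uM final.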
In general terms: In qHTS, concentration-response curves come from the screen itself.

In experiment [9] the target is Dual specificity protein kinase CLK4 (Homo sapiens) (UniProt Q9HAZ1). Briefly: qHTS Assay for Inhibitors of CDC-like Kinase 4 (ADP-Glo Assay) (AID 1771). Note: nearly all actives have a fitted effect of over 70% in size. Note: potency is the fitted concentration of half-maximal effect. Particulars: recombinant CLK4, ADP-Glo luminescence; series mostly up to 80 µM. The essentials: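 25 nM Clk4, 100 uM RS peptide, 1 uM ATP (final); 2 mM MgCl2, 0.5 mM EGTA, 2.5 mM DTT, 0.01% Triton X-100; 1 hr RT. ADP-Glo readout: ATP depletion 45 min, conversion/luciferase 30 min, luminescence.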

For experiment [10] the target is unchanged. Briefly: qHTS Assay for Inhibitors of CDC-like Kinase 4 (ADP-FP Assay) (AID 1795).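 Note: recombinant human CLK4 phosphorylating RS repeat peptide at 1 µM ATP; % is set by controls: 0 for no effect and ±100 for the full control effect; nearly all actives have a fitted effect of over 60% in size.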 Particulars: Transcreener ADP fluorescence polarization; series mostly up to 50 µM. The method, boiled down: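 FP readout: Orange Transcreener ADP2 tracer (4 nM) plus ADP antibody, read after 30 min at room temperature. Kinase step: 6.25 nM Clk4, 100 uM RS peptide, 1 uM ATP, pH 7.5, 1 h.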

The target of experiment [11] is Ubiquitin carboxyl-terminal hydrolase 1 (Homo sapiens) (UniProt O94782). Briefly: Inhibitors of USP1/UAF1: Pilot qHTS (AID 504865).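 Note: rhodamine fluorescence freed from ubiquitin-rhodamine substrate followed over time; top concentration of the series differs between compounds; % is set by controls: 0 for no effect and ±100 for the full control effect; nearly all actives have a fitted effect of over 35% in size.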 Particulars: purified USP1/UAF1, Ub-rhodamine cleavage fluorescence; series mostly up to 54.9 µM. The essentials:
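1nM USP1/UAF1 + cpd, 15 min RT; start w/ Ub-Rho 150nM final; kinetic FL 480/540 nm, 6 reads q60 s. Buffer 50mM HEPES pH 7.8, 0.5mM EDTA, 1mM TCEP, 0.01% Tween-20, 0.1 mg/ml BSA.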

A short description of experiment [12]: Primary qHTS for small molecule stabilizers of the endoplasmic reticulum resident proteome: Secreted ER Calcium Modulated Protein (SERCaMP) assay (AID 1508630). Note: % is set by controls: 0 for no effect and ±100 for the full control effect. Particulars: SH-SY5Y GLuc-SERCaMP (Gaussia luciferase released on ER calcium loss) secretion, thapsigargin, luminescence; series mostly up to 38.4 µM. The method, boiled down:
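The SH-SY5Y reporter protocol was run at 3 concentrations up to 38.3 uM (primary) or 11 concentrations (follow-up): 16 h compound, 100 nM thapsigargin for 4 h, then extracellular luciferase luminescence.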

Experiment [13] has as its target Cytochrome P450 1A2 (Homo sapiens) (UniProt P05177). Briefly: p450-cyp1a2 (AID 410; calls by dose curve; note: potency is the fitted concentration of half-maximal effect). Particulars: recombinant CYP1A2, luciferin-ME demethylation, luminescence; series mostly up to 57 µM. The essentials:
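20nM CYP1A2, 100uM Luciferin-ME (=Km), 100mM KPO4; cpd 10 min RT; +NADPH regen, 60 min RT; stop/detect 20 min; luminescence. Normalized to furafylline 57 uM = full inhibition.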

Experiment [14] can be described thus: qHTS Assay for Identification of Small Molecule Agonists for Hypoxia Response Element Signaling Pathway (AID 914; active = well fitted activation curve with a large enough effect in the signal ratio, with a control signal flat, not every such curve was filed as active; the % refers to the signal ratio; note: potency is the fitted concentration of half-maximal effect; for activation: % of control where 0% means no effect). Particulars: ME-180 (cervical carcinoma) HRE-bla reporter, beta-lactamase ratio, CoCl2, 17 h; activation: hits give high values. The method, boiled down:
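Read-out: CCF4 FRET ratio of 460nm to 530nm emission (excitation 405nm) after 2.5 hours at room temperature, taken from HRE-bla ME-180 cells that had been exposed to compound and EC50 CoCl2 for 17 hours.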

Experiment [15] has as its target Cytochrome P450 3A4 (Homo sapiens) (UniProt P08684). Briefly: qHTS Assay for Activators of Cytochrome P450 3A4 (AID 885). Note: nearly all actives have a fitted effect of over 65% in size. Particulars: recombinant CYP3A4, Luciferin-PPXE luminescence, 60 min; series mostly up to 57.1 µM. The essentials: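 Activators are scored by enhanced luminescence from CYP3A4 conversion of luciferin-PPXE (25uM, equal to KM) to luciferin, after 60 min at RT with an NADPH-regenerating system.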

Experiment [16] has the same target. Briefly: qHTS Assay for Inhibitors and Substrates of Cytochrome P450 3A4 (AID 884). Note: potency is the fitted concentration of half-maximal effect; nearly all actives have a fitted effect of over 50% in size. Particulars: recombinant CYP3A4, Luciferin-PPXE luminescence; series mostly up to 57.1 µM. The essentials:
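Luminescent readout of luciferin produced by CYP3A4 (20 nM) dealkylation of Luciferin-PPXE, 25 uM (its KM). NADPH-driven reaction ran 60 min at RT after 10 min compound preincubation; data scaled to 57 uM ketoconazole as 100% inhibition.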

A number with no mark means an inactive call. Results filed as inconclusive are left out. Calls of active or inactive are those of the source. Unless noted, calls come from the whole dose curve; as a rule, active = well fitted curve in the direction sought with a large enough effect; inconclusive = small, poorly fitted or top-dose-only effect, or another doubt; inactive = no such curve, though single readings can be large; an effect the other way counts as inactive or inconclusive.

Chain of Lysosomal acid glucosylceramidase (Homo sapiens) (P04062 whole entry, looked up): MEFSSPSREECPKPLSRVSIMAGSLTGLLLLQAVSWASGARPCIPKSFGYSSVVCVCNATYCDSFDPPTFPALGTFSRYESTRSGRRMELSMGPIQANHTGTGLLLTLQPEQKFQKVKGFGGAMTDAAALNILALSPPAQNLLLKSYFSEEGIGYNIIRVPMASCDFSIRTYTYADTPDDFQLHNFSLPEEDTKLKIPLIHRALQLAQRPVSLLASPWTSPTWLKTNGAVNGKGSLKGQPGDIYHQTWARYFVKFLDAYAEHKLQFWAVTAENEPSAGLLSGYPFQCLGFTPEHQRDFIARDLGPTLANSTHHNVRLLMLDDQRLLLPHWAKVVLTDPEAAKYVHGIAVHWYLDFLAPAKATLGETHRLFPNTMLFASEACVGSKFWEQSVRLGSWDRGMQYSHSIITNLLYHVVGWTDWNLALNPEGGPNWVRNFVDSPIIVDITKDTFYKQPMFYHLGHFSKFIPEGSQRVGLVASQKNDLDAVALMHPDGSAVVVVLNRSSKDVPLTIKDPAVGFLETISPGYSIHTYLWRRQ
Chain of Ubiquitin carboxyl-terminal hydrolase 1 (Homo sapiens) (O94782 whole entry, looked up): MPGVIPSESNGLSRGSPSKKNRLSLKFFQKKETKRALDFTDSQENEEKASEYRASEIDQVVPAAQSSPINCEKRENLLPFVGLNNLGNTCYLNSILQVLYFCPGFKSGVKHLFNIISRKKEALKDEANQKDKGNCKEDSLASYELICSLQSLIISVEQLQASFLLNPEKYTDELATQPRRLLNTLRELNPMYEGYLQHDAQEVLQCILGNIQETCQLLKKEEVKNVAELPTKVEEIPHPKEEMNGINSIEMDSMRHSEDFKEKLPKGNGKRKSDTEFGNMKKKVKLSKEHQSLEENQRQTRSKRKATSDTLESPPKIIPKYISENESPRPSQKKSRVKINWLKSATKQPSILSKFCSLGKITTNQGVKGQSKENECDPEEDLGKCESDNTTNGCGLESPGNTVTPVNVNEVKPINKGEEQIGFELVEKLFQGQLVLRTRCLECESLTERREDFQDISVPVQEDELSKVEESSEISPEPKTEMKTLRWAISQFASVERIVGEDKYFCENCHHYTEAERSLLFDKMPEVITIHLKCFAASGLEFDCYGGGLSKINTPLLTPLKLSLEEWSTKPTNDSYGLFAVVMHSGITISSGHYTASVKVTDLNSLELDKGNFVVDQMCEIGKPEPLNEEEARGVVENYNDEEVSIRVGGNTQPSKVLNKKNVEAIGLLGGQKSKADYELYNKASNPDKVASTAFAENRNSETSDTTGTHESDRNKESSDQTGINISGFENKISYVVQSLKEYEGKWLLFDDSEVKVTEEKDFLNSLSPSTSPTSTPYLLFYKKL
Chain of Dual specificity protein kinase CLK4 (Homo sapiens) (Q9HAZ1 whole entry, looked up): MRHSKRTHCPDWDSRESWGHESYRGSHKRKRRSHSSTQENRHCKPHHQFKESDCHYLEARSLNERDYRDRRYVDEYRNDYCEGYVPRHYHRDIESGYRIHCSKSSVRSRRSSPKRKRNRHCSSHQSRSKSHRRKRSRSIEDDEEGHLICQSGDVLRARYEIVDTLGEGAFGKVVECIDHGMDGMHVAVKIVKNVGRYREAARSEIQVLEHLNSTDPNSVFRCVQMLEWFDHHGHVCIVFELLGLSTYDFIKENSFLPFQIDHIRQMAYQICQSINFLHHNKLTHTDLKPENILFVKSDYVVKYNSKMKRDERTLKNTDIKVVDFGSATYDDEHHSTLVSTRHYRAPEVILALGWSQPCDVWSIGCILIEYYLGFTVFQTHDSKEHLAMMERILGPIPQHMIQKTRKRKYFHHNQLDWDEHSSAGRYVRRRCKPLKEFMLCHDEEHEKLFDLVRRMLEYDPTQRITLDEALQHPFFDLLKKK
Chain of 3',5'-cyclic-AMP phosphodiesterase 4B (Homo sapiens) (Q07343 whole entry, looked up): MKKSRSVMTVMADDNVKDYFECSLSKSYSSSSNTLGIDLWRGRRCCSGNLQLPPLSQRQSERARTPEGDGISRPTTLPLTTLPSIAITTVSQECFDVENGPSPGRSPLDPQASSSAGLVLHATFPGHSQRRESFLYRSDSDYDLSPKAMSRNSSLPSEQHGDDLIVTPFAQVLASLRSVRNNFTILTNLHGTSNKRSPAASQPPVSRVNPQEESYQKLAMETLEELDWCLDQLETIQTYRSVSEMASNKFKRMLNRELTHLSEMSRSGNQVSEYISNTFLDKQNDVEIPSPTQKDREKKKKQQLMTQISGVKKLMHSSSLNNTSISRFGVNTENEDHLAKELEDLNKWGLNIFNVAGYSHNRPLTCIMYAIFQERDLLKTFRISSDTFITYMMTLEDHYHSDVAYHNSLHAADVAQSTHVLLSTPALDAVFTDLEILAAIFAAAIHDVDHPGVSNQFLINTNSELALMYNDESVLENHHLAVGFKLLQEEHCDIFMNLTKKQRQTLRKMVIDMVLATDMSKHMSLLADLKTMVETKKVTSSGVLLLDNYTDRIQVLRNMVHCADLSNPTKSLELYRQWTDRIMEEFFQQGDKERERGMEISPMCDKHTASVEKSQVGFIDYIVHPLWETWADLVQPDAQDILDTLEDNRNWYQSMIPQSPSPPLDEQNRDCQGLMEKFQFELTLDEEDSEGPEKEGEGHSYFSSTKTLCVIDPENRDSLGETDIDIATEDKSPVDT
Chain of Glucocorticoid receptor (Homo sapiens) (P04150 whole entry, looked up, the tested form may be a part): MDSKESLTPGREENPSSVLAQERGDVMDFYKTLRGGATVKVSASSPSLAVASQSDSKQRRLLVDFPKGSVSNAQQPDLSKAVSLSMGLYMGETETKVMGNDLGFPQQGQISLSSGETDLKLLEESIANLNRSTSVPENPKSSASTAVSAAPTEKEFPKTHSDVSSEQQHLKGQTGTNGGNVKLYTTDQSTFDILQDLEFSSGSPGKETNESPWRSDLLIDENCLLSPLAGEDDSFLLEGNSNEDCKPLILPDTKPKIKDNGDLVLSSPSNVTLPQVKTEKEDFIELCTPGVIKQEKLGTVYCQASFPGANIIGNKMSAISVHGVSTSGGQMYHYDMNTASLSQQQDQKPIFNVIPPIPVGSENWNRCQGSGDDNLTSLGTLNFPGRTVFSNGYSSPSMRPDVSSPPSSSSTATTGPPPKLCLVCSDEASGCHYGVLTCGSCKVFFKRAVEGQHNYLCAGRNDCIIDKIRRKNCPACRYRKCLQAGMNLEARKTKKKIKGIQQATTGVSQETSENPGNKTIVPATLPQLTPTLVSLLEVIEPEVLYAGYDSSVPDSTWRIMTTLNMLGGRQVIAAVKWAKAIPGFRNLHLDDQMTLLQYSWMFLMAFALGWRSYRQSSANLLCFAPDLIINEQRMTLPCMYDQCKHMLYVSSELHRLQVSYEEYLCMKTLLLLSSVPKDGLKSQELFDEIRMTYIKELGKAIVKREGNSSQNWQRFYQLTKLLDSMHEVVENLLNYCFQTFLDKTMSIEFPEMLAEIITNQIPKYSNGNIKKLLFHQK
Chain of Cytochrome P450 1A2 (Homo sapiens) (P05177 whole entry, looked up): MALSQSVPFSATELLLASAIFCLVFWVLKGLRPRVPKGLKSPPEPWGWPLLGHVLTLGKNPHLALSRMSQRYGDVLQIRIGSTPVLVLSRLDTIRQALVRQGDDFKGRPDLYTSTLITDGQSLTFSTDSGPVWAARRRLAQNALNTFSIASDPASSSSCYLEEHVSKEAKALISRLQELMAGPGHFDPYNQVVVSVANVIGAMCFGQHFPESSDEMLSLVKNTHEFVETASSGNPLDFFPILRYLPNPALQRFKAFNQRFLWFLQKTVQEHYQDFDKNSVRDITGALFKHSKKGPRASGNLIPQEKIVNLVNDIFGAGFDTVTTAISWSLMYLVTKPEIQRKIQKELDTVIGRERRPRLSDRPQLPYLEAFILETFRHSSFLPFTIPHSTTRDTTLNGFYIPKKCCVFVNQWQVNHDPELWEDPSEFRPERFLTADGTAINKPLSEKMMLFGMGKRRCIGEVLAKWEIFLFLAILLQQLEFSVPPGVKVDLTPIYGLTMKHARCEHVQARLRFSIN
Chain of Cytochrome P450 3A4 (Homo sapiens) (P08684 whole entry, looked up): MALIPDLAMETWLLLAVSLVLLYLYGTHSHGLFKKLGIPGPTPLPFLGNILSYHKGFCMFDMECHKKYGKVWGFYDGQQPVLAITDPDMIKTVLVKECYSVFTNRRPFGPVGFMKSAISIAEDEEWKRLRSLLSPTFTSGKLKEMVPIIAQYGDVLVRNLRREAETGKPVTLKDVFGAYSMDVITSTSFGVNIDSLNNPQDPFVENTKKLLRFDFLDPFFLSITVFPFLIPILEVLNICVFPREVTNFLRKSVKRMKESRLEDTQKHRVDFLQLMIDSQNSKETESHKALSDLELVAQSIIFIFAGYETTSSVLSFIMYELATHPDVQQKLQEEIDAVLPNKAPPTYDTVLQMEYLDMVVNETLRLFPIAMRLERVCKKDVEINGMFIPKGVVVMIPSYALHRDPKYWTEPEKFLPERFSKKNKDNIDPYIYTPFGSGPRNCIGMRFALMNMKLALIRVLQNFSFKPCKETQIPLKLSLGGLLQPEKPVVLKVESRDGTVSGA

Regarding `O=c1c(-c2ccc(Cl)cc2)nc2cnc(Nc3ccccc3)nc2n1C1CC1`, the Potency was > 11.4 µM in experiment [1], > 9.22 µM in experiment [5] and > 46 µM in experiment [6]. Moreover, the values for the activity change, negative = inhibition in experiment [2] and in experiment [3] were -1.39% and -9.46%, respectively. Also, the activity, negative = inhibition in experiment [4] is -0.41%. The Potency result in experiment [7], in experiment [8], in [9], in [10] and in [11] was “inactive” in each case. Further, the result in experiment [12] was inactive.
On to `COc1ccc(-c2nc3cnc(N4CCOCC4)nc3n(CCc3ccccc3)c2=O)cc1`, for which the Potency is > 11.4 µM in experiment [1]; 10 µM (active) in experiment [13]; > 9.22 µM in [5]; > 46 µM in [6]; 1.26 µM (active) in [14]. In addition, the activity change, negative = inhibition in experiment [3] is 119% [activator] (active). Further, the activity, negative = inhibition in experiment [4] is 92.5% [activator] (active). In addition, the Potency result in experiment [7], in experiment [8], in experiment [9], in [10] and in experiment [11] was “inactive” in each case. Further, the result in experiment [12] was inactive.
For `COc1ccccc1-c1cc(NCc2cnc(C)cn2)ncn1`, the Potency in experiment [1] was > 11.4 µM; in [13] it was 12.6 µM (active); in experiment [5] it was > 46 µM; in experiment [6], > 46 µM; in experiment [9], 28.2 µM (active). Moreover, the activity change, negative = inhibition in experiment [2] was 5.08%; in [3], 2.34%. Further, in experiment [4], the activity, negative = inhibition is 2.04%. Besides, the Potency result in experiment [7], in experiment [8] and in experiment [11] was “inactive” each time. Moreover, the activation in [14] was 25.8%. For the same compound, in experiment [12], the result was inactive.
Turning to `O=c1c(-c2ccc(F)cc2)nc2cncnc2n1-c1ccccc1`, the Potency in experiment [1] was > 11.4 µM; in experiment [13], 7.94 µM (active); in [5], > 9.22 µM; in experiment [6], > 46 µM. The activity change, negative = inhibition in [2] was -2.6%; in experiment [3] it was 11.8%. The activity, negative = inhibition in experiment [4] is -3.31%. In addition, the Potency entry in experiment [7], in experiment [15], in experiment [9], in experiment [10] and in experiment [11] was “inactive” throughout. For the same compound, the outcome in [12] was inactive.
Consider `COc1ccc(-c2nc3cnc(N(C)C)nc3n(Cc3ccc(F)cc3)c2=O)cc1`, for which the results for the Potency in experiment [1], in experiment [5] and in experiment [6] were > 11.4 µM, > 9.22 µM and > 46 µM, respectively. Moreover, the activity change, negative = inhibition in experiment [3] was 102% [activator] (active). Besides, the activity, negative = inhibition in experiment [4] was 126% [activator] (active). Also, the Potency result in experiment [7], in experiment [9], in experiment [10] and in [11] was “inactive” throughout. Besides, in [12], the result was inactive.
As to `COc1ncc2nc(-c3ccc(Cl)cc3)c(=O)n(Cc3cccs3)c2n1`, the Potency in [1] was > 11.4 µM; in experiment [5], > 9.22 µM; in experiment [6] it was > 46 µM. Besides, the activity change, negative = inhibition was -16.7% in [2] and 2.52% in experiment [3]. Further, the Potency entry in [7], in experiment [8], in experiment [9], in experiment [10] and in experiment [11] was “inactive” each time. Moreover, the result in [12] was inactive.
Regarding `CN(C)c1ccc(-c2cncnc2-n2ccnc2)cc1`, the Potency in [1] was > 11.4 µM; in experiment [13], 2.51 µM (active); in experiment [5], > 46 µM; in experiment [6] it was > 46 µM; in [16] it was 2.51 µM (active); in experiment [9] it was 25.1 µM (active). The activity change, negative = inhibition in experiment [2] was -3.44%; in experiment [3], 4.48%. In [4], the activity, negative = inhibition was 10.2%. Besides, the Potency entry in experiment [7], in experiment [8], in experiment [15] and in experiment [11] was “inactive” in each case. Further, the outcome in experiment [12] was inactive.

Source of the values: PubChem BioAssay (NCATS).
